Max response, outcome and Potency data for 19 compounds are collected here from PubChem BioAssay (NCATS).

Where “and” joins values, the source holds several entries; their conditions need not be identical. Equal entries are not always repeated. Results filed as inconclusive are left out. More than one record can exist for a structure, and the calls need not agree. A number with no mark means an inactive call. Calls of active or inactive are those of the source. Calls come from the whole dose curve; as a rule, active = well fitted inhibition curve with a large enough effect; inconclusive = small, poorly fitted or top-dose-only effect; inactive = flat fitted curve, though single readings scatter.

The subject of one experiment is CRL-7250. The experiment in a line: Cytotoxic Profiling of Annotated Libraries Using Quantitative High-Throughput Screening (AID 1296008). The following applies: Five cell lines viability, CellTiter-Glo ATP luminescence, 48-72 h; max response: stronger effect = lower value. The procedure, abridged:
(§1)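 Cytotoxicity was measured as CellTiter-Glo ATP luminescence, read after 10 min at room temperature. Compound treatment of the cells lasted 48 or 72 hr at 37 degrees Celsius in a qHTS format.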
(In ATP-based viability assays light output follows the ATP content of the culture.)

Experiment [1] concerns HaCat. Described as above. The following applies: Five cell lines viability, CellTiter-Glo ATP luminescence, 48-72 h; max response: stronger effect = lower value. The gist of the method:
as §1

Another experiment deals with KB-3-1. The description is as above. The settings on record: Five cell lines viability, CellTiter-Glo ATP luminescence, 48-72 h; max response: stronger effect = lower value. The gist of the method:
as §1

The test system of experiment [2] is HACAT. Description: qHTS assay to identify novel small-molecules to repurpose for Merkel cell carcinoma treatment (AID 1296009). The following applies: MCC and control cell lines, CellTiter-Glo viability, 72 h; at 44.8 µM (top of the series) unless noted. The gist of the method:
(§2)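 Cell viability, measured as CellTiter-Glo luminescence, was normalized between DMSO and no-cell wells. The cells had been exposed to 8- or 11-point compound dilutions for 72 hr at 37 degree celsius.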

The next experiment concerns MCC-13. The experiment is described as above. The following applies: MCC and control cell lines, CellTiter-Glo viability, 72 h; series mostly up to 46 µM. The procedure, abridged:
as §2

A further experiment has as its system MCC-26. The experiment is described as above. The following applies: MCC and control cell lines, CellTiter-Glo viability, 72 h; series mostly up to 46 µM. The gist of the method: as §2
Another experiment relates to NIH3T3. The experiment in a line: Cytotoxic Profiling of Annotated Libraries Using Quantitative High-Throughput Screening (AID 1296008). The settings on record: Five cell lines viability, CellTiter-Glo ATP luminescence, 48-72 h; max response: stronger effect = lower value. The procedure, abridged:
as §1
% is set by controls: 0 for no effect and ±100 for the full control effect; potency is the fitted concentration of half-maximal effect.
Note: nearly all actives have a fitted effect of over 60% in size.

Turning to `COc1ccc(Cn2ccc3ccc(C(=O)NO)cc32)cc1`, the max response was -16.1% and -2.36% in the experiment on CRL-7250; -11.8% with HaCat [1]; 8.71% with KB-3-1. In addition, the compound was classed as inactive with HaCat [1], with KB-3-1 and in the experiment on HACAT [2]. Also, the Potency entry in the experiment with MCC-13 and in the experiment on MCC-26 was “inactive” each time.

On to `CCCCC(C=O)NC(=O)C(CC(C)C)NC(=O)OCc1ccccc1` (stereo not given), for which the results for the max response in the experiment on CRL-7250, in the experiment with KB-3-1 and in the experiment on NIH3T3 were -8.38%, -12% and -21.8%, respectively. The compound was classed as inactive in the experiment with HaCat [1] and in the experiment with HACAT [2]. In addition, the Potency entry in the experiment with MCC-13 and in the experiment with MCC-26 was “inactive” throughout.

Consider `CCCCC[C@H](O)C=C[C@H]1[C@H](O)CC(=O)[C@H]1CC=CCCCC(=O)O`, for which the max response was 2.95% with CRL-7250 and -18.8% in the experiment with NIH3T3. Further, the call with HaCat [1], with KB-3-1 and with HACAT [2] was inactive. Further, the Potency entry with MCC-13 and in the experiment on MCC-26 was “inactive” in each case.

As for `N#CC(=C1Nc2ccccc2S1)c1ccnc(OCc2ccc(CN3CCOCC3)cc2)n1`, the max response with CRL-7250 is 4.11%; in the experiment with KB-3-1, -1.84%; in the experiment on NIH3T3, -8.13%. The outcome with HaCat [1] and in the experiment on HACAT [2] was “inactive; activator” throughout. Besides, the Potency result in the experiment on MCC-13 and in the experiment on MCC-26 was “inactive” throughout.

Turning to `CO[C@@H]1C(N(C)C(=O)c2ccccc2)C[C@H]2O[C@]1(C)n1c3ccccc3c3c4c(c5c6ccccc6n2c5c31)C(=O)NC4=O` (stereo not given in full), the Potency with CRL-7250 was 6.62 µM (active); in the experiment on HaCat [1] it was 9.35 µM (active); in the experiment with KB-3-1, 10.5 µM (active).

As to `C[C@@H]1CCO[C@H]2Cn3cc(C(=O)NCc4ccc(F)cc4F)c(=O)c(O)c3C(=O)N12`, the outcome in the experiment with CRL-7250, with HaCat [1] and in the experiment on HACAT [2] was inactive. Further, the max response was -10.6% and -26.2% in the experiment with KB-3-1; -1.73% in the experiment on NIH3T3. The Potency in the experiment with NIH3T3 is 20.6 µM (active). Besides, the Potency result with MCC-13 and in the experiment with MCC-26 was “inactive” throughout.

On to `CN(C)CCOc1ccc(-c2nc(-c3ccc4c(c3)CCC4=NO)c(-c3ccncc3)[nH]2)cc1`, for which the compound was called inactive in the experiment on CRL-7250, in the experiment on HaCat [1] and with HACAT [2]. For the same compound, the max response with KB-3-1 was 2.27%; in the experiment on NIH3T3, 1.65%. Further, the Potency result with MCC-13 and with MCC-26 was “inactive” throughout.

As for `CCOC(=O)N1CCN([N+]([O-])=NOc2cc(ON=[N+]([O-])N3CCN(C(=O)OCC)CC3)c([N+](=O)[O-])cc2[N+](=O)[O-])CC1`, the outcome in the experiment on CRL-7250, with HaCat [1], in the experiment with KB-3-1, in the experiment on NIH3T3 and in the experiment on HACAT [2] was inactive.

With `COc1nccc(-c2c(-c3ccc(F)cc3)ncn2C2CCNCC2)n1`, the max response in the experiment with CRL-7250 was -23.7% and 3.35%; in the experiment with HaCat [1], -7.28% and 1.1%; with KB-3-1, -17.7%; in the experiment on NIH3T3, -16.2%. In addition, the call in the experiment with KB-3-1 was inactive. Also, the Potency entry in the experiment with MCC-13 and in the experiment on MCC-26 was “inactive” throughout.

Regarding `Cc1ccc(C2=Nc3ccc(Cl)cc3OC2)cc1`, the call with CRL-7250, with HaCat [1] and with HACAT [2] was inactive. Also, the max response in the experiment on KB-3-1 is 5.39%; in the experiment on NIH3T3, -2.62%. The Potency result with MCC-13 and with MCC-26 was “inactive” each time.

On to `CCCCN(CCCC)CC(O)c1cc(Cl)cc2c1-c1ccc(Cl)cc1C2=Cc1ccc(Cl)cc1` (stereo not given), for which the max response in the experiment on CRL-7250 is -1.5%; in the experiment on KB-3-1 it was 3.8%. Also, the compound was called inactive with HaCat [1], with NIH3T3 and in the experiment with HACAT [2]. Further, the Potency entry with MCC-13 and in the experiment on MCC-26 was “inactive” each time.

On to `C=C[C@@H]1CN2CCC1C[C@@H]2C(O)c1ccnc2ccc(OC)cc12` (stereo not given in full), for which the compound was called inactive in the experiment on CRL-7250, with HaCat [1] and with HACAT [2]. Besides, the max response in the experiment on KB-3-1 is 7.83%; with NIH3T3, 0.497%. Besides, the Potency result in the experiment on MCC-13 and in the experiment on MCC-26 was “inactive” each time.

In the case of `N#CC(c1ccnc(NCCc2cccnc2)n1)c1nc2ccccc2s1` (stereo not given), the max response in the experiment with CRL-7250 is -3.29%; in the experiment with KB-3-1 it was 8.21%; with NIH3T3, -3.33%. The compound was classed as inactive in the experiment with HaCat [1] and in the experiment on HACAT [2]. The Potency entry with MCC-13 and in the experiment with MCC-26 was “inactive” each time.

Consider `C=CC[N+]1([C@H]2C[C@H]3[C@@H]4CC[C@H]5C[C@H](O)[C@@H](N6CCOCC6)C[C@]5(C)[C@@H]4CC[C@]3(C)[C@H]2OC(C)=O)CCCC1`, for which the call with CRL-7250, in the experiment on HaCat [1] and in the experiment on HACAT [2] was inactive. Further, the max response in the experiment on KB-3-1 was 8.47%; with NIH3T3, 4.84%. Further, the Potency entry in the experiment on MCC-13 and with MCC-26 was “inactive” in each case.

As to `FC(F)(F)c1ccc(C=Cc2nc(COc3ccc(CCCCn4ccnn4)cc3)co2)cc1`, the Potency in the experiment with CRL-7250 is 0.0132 µM (active); in the experiment with HaCat [1], 7.43 µM (active); in the experiment on MCC-13, 10.5 µM (active). Also, the results for the max response in the experiment on KB-3-1 and in the experiment with NIH3T3 were -26.9% and -14.8%, respectively.

`CNC(=O)c1ccc2c(C(=Nc3cccc(CN(C)C)c3)c3ccccc3)c(O)[nH]c2c1`: the max response in the experiment with CRL-7250 was -0.775% and -15%; in the experiment with HaCat [1] it was 0.629%. Also, the outcome in the experiment on HaCat [1], with KB-3-1 and in the experiment with HACAT [2] was inactive. Besides, the Potency with NIH3T3 is 16.6 µM (active) and 8.2 µM (active). For the same compound, the Potency entry in the experiment on MCC-13 and with MCC-26 was “inactive” each time.

Take `Cc1nc2c([nH]1)CCN(C(=O)c1ccc(NC(=O)c3ccccc3-c3ccccc3)cc1)c1ccccc1-2`: the max response in the experiment with CRL-7250 was 1.7% and 3.01%; with HaCat [1] it was -0.498%; in the experiment with KB-3-1, 0.364% and -8.3%; with NIH3T3, 4.2%. The compound was classed as inactive with HaCat [1], with NIH3T3 and with HACAT [2]. Besides, the Potency entry in the experiment on MCC-13 and with MCC-26 was “inactive” in each case.

On to `CCOC(=O)c1c(CSc2ccccc2)n(C)c2cc(Br)c(O)c(CN(C)C)c12`, for which the result in the experiment with CRL-7250, in the experiment on HaCat [1] and with HACAT [2] was inactive. Moreover, the max response was -17.1% with KB-3-1 and -4.48% in the experiment with NIH3T3. The Potency result in the experiment with MCC-13 and with MCC-26 was “inactive” throughout.

Take `CCC[C@H](N[C@@H](C)C(=O)N1[C@@H]2CCCC[C@H]2C[C@H]1C(=O)O)C(=O)OCC`: the max response in the experiment on CRL-7250 is 2.7%; with KB-3-1, -1.21%; with NIH3T3, -10.8%. In addition, the compound was classed as inactive in the experiment on HaCat [1] and in the experiment on HACAT [2]. Further, the Potency entry in the experiment with MCC-13 and with MCC-26 was “inactive” in each case.
